# GPR151 activ – activators of human GPR151, primary screen, cell-based, PathHunter beta-arrestin, luminescence; activation, % at 11.2 µM; G-protein coupled receptor 151 (Homo sapiens), Q8TDV0; 1% of 650,000 active; PathHunter beta-arrestin GPR151 cells; in the data active means activation above about 4.9%;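 further: 0% = median of compound wells and 100% = cells with positive control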
# MITF primary – MITF inhibitors, primary screen, biochemical, AlphaScreen, human; AlphaScreen MITF homodimerization, bead proximity signal; inhibition, % at 2.6 µM; Microphthalmia-associated transcription factor (Homo sapiens), O75030; 0.91% of 650,000 active; in the data active means inhibition above about 50%;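 further: 0% = vehicle wells with protein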
# Target sequence (O75030 whole entry, looked up): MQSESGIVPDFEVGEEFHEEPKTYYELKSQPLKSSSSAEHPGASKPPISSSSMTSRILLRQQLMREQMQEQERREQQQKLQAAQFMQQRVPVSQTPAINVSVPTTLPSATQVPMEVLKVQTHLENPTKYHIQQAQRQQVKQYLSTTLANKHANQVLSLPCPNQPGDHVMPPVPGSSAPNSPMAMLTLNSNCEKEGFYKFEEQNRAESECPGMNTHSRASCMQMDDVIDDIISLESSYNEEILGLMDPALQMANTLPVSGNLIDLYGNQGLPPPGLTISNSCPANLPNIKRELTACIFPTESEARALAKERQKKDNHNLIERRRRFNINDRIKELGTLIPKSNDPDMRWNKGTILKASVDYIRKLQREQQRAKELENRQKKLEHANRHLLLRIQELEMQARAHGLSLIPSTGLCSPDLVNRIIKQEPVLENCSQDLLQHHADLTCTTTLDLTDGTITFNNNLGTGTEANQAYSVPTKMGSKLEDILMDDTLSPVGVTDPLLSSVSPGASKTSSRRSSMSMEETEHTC
# FBW7 act – FBW7 E3 ligase activators, primary screen, biochemical, AlphaScreen, human. F-box/WD repeat-containing protein 7 (Homo sapiens), Q969H0. AlphaScreen FBW7–phospho-cyclin E peptide binding, activator screen. normalized activity (activation), % at 26.1 µM. 0.13% of 650,000 active; in the data active means normalized activity above about 1.9%;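 further: purified mutant Fbw7 with reduced substrate affinity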
# TEAD-YAP inh – TEAD-YAP interaction inhibition, primary screen, TEAD-YAP interaction inhibitor project, luminescence, HEK-TIYL cells; TEAD-Gal4/YAP UAS-luciferase luminescence; inhibition, % at 9.12 µM; 1.4% of 640,000 active; AID 1259422, 2018; in the data active means inhibition above about 32%;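 further: 0% = median of test compound wells and 100% = reference inhibitor wells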
# MITF inh conf – MITF inhibitors, retest of hits, confirmation, biochemical, AlphaScreen, triplicate | shares compounds with MITF primary | inhibition, % at 2.6 µM | AlphaScreen MITF homodimerization, biotin/His-MITF beads | 16% of 4,700 active;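 active means inhibition above a cutoff derived from the DMSO control wells, cut at about 28% in these data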;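 further: 0% = MITF dimer wells with DMSO only; inhibitors lower the bead chemiluminescence by keeping MITF from dimerizing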
# AlphaScreen DR – AlphaScreen optical interference compounds, dose response, counter-screen, biochemical, HTS; shares compounds with MITF primary; AlphaScreen optical interference counterscreen, cell-free; IC50, µM; 6% of 480 active; call rule not given here
# AS interf ctr – AlphaScreen optical interference compounds, counter-screen for MITF inhibitor project, biochemical, triplicate; LysRS AlphaScreen counterscreen, signal interference; shares compounds with MITF primary; inhibition, % at 2.6 µM; 7.6% of 4,700 active; AID 1259376, 2018;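 active means inhibition above a cutoff derived from the DMSO control wells, cut at about 30% in these data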
# The depositor's hits bear a star; nt = not tested or not shown. The list is not random: actives were taken first. Their share in the collection is about 3.4%.
SMILES,GPR151 activ,MITF primary,FBW7 act,TEAD-YAP inh,MITF inh conf,AS interf ctr,others
COc1ccc(NC(=O)c2ccc(N3CC4CC(C3)c3cccc(=O)n3C4)c(NS(=O)(=O)c3ccc(NC(C)=O)cc3)c2)cc1OC (stereo unspecified),2,-10,0,-4,nt,nt,
CC(C)N1CSC(=S)N(Cc2ccco2)C1,-1,7,0,-13,nt,nt,
CCOc1ccccc1NC(=O)C(N)=O,0,2,0,12,nt,nt,
O=C(Nc1cc(F)ccc1F)c1ccccn1,0,9,0,-3,nt,nt,
O=C(CCCn1c(=S)[nH]c2ccc(Br)cc2c1=O)NCc1cccnc1,2,-1,0,-6,nt,nt,
C/C=C/c1ccc(OCCCCNCCN2CCOCC2)c(OC)c1,2,61*,0,10,3,17,
CCn1nc(C(=O)Nc2nc(-c3cc4ccccc4o3)cs2)cc1C,-2,-13,0,-5,nt,nt,
COC(=O)c1ccc(Nc2nccc(-c3ccccc3)n2)cc1,-2,6,0,-22,nt,nt,
O=C(CN1CCN(Cc2ccccc2)CC1)Nc1ccc(C(=O)N2CCCCC2)cc1,1,65*,0,3,12,-2,
O=C1Nc2c(C(=O)O)cccc2C1=O,-3,71*,0,2,68*,10,AlphaScreen DR=>7.9
Nc1ccc(NCCO)c(N)c1,-1,57*,-1,-1,52*,-5,AlphaScreen DR=>5.9
CN(C)/C=C/C=C/C(=O)c1cccc(C(=O)/C=C/C=C/N(C)C)c1O,1,56*,0,-8,79*,-11,AlphaScreen DR=>6.5
CCOC(=O)C1CCCN(Cc2c(F)cccc2Cl)C1 (stereo unspecified),1,54*,0,0,-14,-5,
Fc1ccc(-c2cc(NCCCn3ccnc3)nc(-c3ccccc3)n2)cc1,-1,55*,-1,7,34*,42*,
CC(C)C(NC(=O)C1CCCCC1)C(=O)NCc1ccco1 (stereo unspecified),-1,17,0,-1,nt,nt,
COc1ccccc1C1(NC(=O)CCCCC2SCC3NC(=O)NC32)CCCC1 (stereo unspecified),3,105*,-1,-4,66*,9,AlphaScreen DR=4.9*
Cc1cccc(NC(=O)CN(c2ccc(I)cc2)S(C)(=O)=O)c1,0,71*,0,-75,-2,0,
CCOC(=O)c1c(NC(=O)c2ccc(S(=O)(=O)N3CC4(C)CC3CC(C)(C)C4)cc2)sc2c1CCN(C)C2 (stereo unspecified),0,1,0,7,nt,nt,
Cn1cccc1CC(=O)NNC(=O)CCCOc1cccc(Br)c1,-1,2,0,8,nt,nt,
O=C(NCCOc1ccccc1)c1ccc(-c2ccccc2)s1,-4,3,0,-15,nt,nt,
CNC(=O)c1ccccc1Nc1cc(Nc2ccc(N3CCOCC3)cc2)ncc1C(N)=O,0,8,0,22,nt,nt,
CCN1CCN(CC(=O)Nc2ccc(F)cc2)CC1,0,83*,0,-1,17,21,
COc1ccc(CNC(=O)N2CCC(Cn3cnc4ccccc43)CC2)cc1,0,58*,0,5,8,17,
c1ccc(-c2cc(NCCCn3ccnc3)nc(-c3cccnc3)n2)cc1,1,53*,-1,15,24,39*,
Cc1ccc2c(Cl)c(C(=O)O)sc2c1,1,-3,0,1,nt,nt,
SMILES,GPR151 activ,MITF primary,FBW7 act,TEAD-YAP inh,MITF inh conf,AS interf ctr,others
CCCCOC(=O)c1ccc(NC(=O)CN(C)C2CCN(C)CC2)cc1,-1,58*,0,-27,10,17,
CCc1ccc(CN2CCN(S(=O)(=O)c3ccccc3[N+](=O)[O-])CC2)cc1,0,28,0,-4,nt,nt,
COc1cc(CN2CCN(Cc3ccc(SC)cc3)CC2)cc2c1OCO2,0,65*,0,10,12,7,
CC1CCCC(NC(=O)c2ccc(CNS(=O)(=O)c3ccc(Cl)cc3)cc2)C1C (stereo unspecified),-1,-1,0,5,nt,nt,
COC(=O)C1=CN(Cc2ccc(F)cc2)C=C(C(=O)OC)C1c1cccc(F)c1,0,8,0,-3,nt,nt,
CCN1CCC(=NNc2ccc(C(=O)O)cc2)CC1,-1,23,1,-32,nt,nt,
COc1ccc(C2(C(=O)NC(C)c3nc(-c4cccnc4)n[nH]3)CCCCC2)cc1 (stereo unspecified),0,1,0,1,nt,nt,
O=[N+]([O-])c1cccc(N(CC2CO2)S(=O)(=O)c2ccccc2)c1 (stereo unspecified),0,51*,0,-3,-1,-9,
COc1ccc(/C=N/NC(=O)CNC(=O)c2cc(OC)c(OC)c(OC)c2)cc1OC,0,10,0,-2,nt,nt,
COc1cccc(C(=O)N2CCC3(CC2)CC3C(=O)NCCCc2ccccc2)c1OC (stereo unspecified),0,73*,1,-1,-3,-3,
COc1cc(CN2CCN(Cc3ccccc3F)CC2)cc2c1OCO2,-1,81*,0,-6,0,6,
CCOc1ccc(C2=C/C(=C\c3cccs3)C(=O)O2)cc1,0,-1,0,-18,nt,nt,
COc1cc(CN2CCN(Cc3ccccc3[N+](=O)[O-])CC2)cc(OC)c1OC,2,62*,0,9,-1,5,
CCC(C)c1ccccc1OCCCN1CCN(CC)CC1 (stereo unspecified),0,63*,0,5,14,19,
COc1ccc(C(=O)Nc2sc(C)c(C)c2C#N)cc1[N+](=O)[O-],-1,74*,0,6,-6,-6,
O=C(CCC(=O)OCC(=O)c1ccc([N+](=O)[O-])cc1)Nc1cccc(Cl)c1,1,6,0,10,nt,nt,
O=C(c1cccc(F)c1)N1CCN(Cc2ccccc2C(F)(F)F)CC1,0,53*,0,-1,-16,-2,
CC1=CC(C)(C)N(C(=O)Nc2ccc(Cl)cc2)c2ccc(C)cc21,-1,7,0,-11,nt,nt,
CC(=O)Nc1ccc(Nc2cc(C)nc(N3CCN(c4ccccn4)CC3)n2)cc1,-1,5,0,9,nt,nt,
CN1CCCN(Cc2ccc3c(c2)OCO3)CC1,3,52*,0,-4,2,1,
O=C(/C=C/c1ccco1)/C=C/c1ccco1,1,68*,0,9,77*,97*,
O=S(=O)(Cc1ccccc1)N1CCN(Cc2ccccc2Cl)CC1,1,92*,0,5,11,11,
Cc1ccc(OCC(=O)Nc2cccc(O)c2)cc1C,0,8,0,1,nt,nt,
CCCN1CCC(N2CCN(S(C)(=O)=O)CC2)CC1,-1,68*,0,-3,2,16,

# Source: PubChem
